Shown is part of a subset that was picked to be rich in hits.
Pf Dd2 growth: Plasmodium falciparum Dd2 growth inhibition | P. falciparum Dd2 growth, SYBR Green, 72 h | Potency, µM (doses to about 28.9 µM), inactives show at the top dose activity, negative = inhibition, most hits filed as inhibitors | 120,000 compounds, 4.3% hits | AID 1347417; active = well fitted inhibition curve with a large enough effect;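 note: plate controls were DMSO vehicle for no effect and reference drug for full effect; nearly all actives have a fitted effect of over 65% in size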
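Infected erythrocytes (Dd2, 0.3% parasitemia, 2.5% hematocrit final) are added to compound in RPMI-1640/Albumax II medium, grown 72 h at 37C in low oxygen, then lysed with saponin/Triton-X containing SYBR Green and read by fluorescence.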
An asterisk follows results filed as active; i = inactive; [ ] = remark or other dose. Potency is the fitted concentration of half-maximal effect.

SMILES | Pf Dd2 growth
COc1ccc(C2=NOC3(CCCN(C(=O)C4CCCCC4)C3)C2)cc1 (stereo not drawn) | -16.7%
O=C(Cn1cc(SCc2ccccc2F)c2ccccc21)N1CCCCC1 | -18.3%
CCc1cc(N2CCC3(CCCN(C)C3=O)C2)nc(N2CCCC2)n1 (stereo not drawn) | -29.3%
Cc1ccc(CN2CCCCC23Cc2ccccc2CNC3=O)cc1C (stereo not drawn) | 7.94µM*
O=C(NC1CCN(c2cc(-c3cccs3)[nH]n2)C1)c1ccc(Br)o1 (stereo not drawn) | i
C=CCOc1cccc(-c2nc(C(=O)N(C)CC)cs2)c1 | i
COc1ccc(-c2ccnc(N[C@H]3CO[C@H]4[C@@H]3OC[C@H]4OC(=O)Nc3cccc(C(C)=O)c3)n2)cc1 | -27.7%
Cn1c(C(=O)N2CCNc3cnc(Nc4cccc(C(F)(F)F)c4)nc3C2)cc2ccccc21 | -5.2%
CCN(Cc1cnn(C)c1)C(=O)C1CCC(=O)N(Cc2cccc(OC)c2)C1 (stereo not drawn) | 27.7%
Cc1nc(C)c(C(=O)N2[C@@H]3CC[C@H]2CC(NC(=O)c2ccncc2)C3)s1 (stereo partly drawn) | i
Cc1cccc(Cl)c1NC(=O)Cn1cccc1-c1nc(-c2ccc(F)cc2)no1 | -23.6%
COCCN1C(=O)c2ccccc2C(C(=O)NCc2ccccc2)C12CCCC2 (stereo not drawn) | -14.5%
CCOc1ccc(CC(=O)N2CCC(n3cc(-c4nc(-c5ccccc5)no4)nn3)C2)cc1 (stereo not drawn) | -14.9%
CC(C)c1noc(-c2ccn3c(CNC(=O)c4ccc(F)c(Cl)c4)nnc3c2)n1 | 2.4%
O=C(NCc1cc(F)cc(F)c1)C1CCN(C(=O)N2CC3CC(C2)[C@H]2CCCC(=O)N2C3)CC1 (stereo partly drawn) | 1.7%
Nc1nc2c(c(NC3CC3)n1)CCN(C(=O)CCCn1cncn1)CC2 | -1.4%
COc1ccccc1OCC(=O)N1CC[C@@](O)(C2CCOCC2)[C@H](C)C1 | 5.3%
O=C(C1CCN(c2cnn(Cc3ccccc3)c(=O)c2)C1)N1CCCC1 (stereo not drawn) | -9.0%
Cc1c(NC(=O)c2ccco2)cccc1C(=O)N1CCC2(CCNCC2)CC1 | 9.1%
CN(CCC(O)c1ccccc1)C(=O)c1ccc2oc(-c3cccc(F)c3)nc2c1 (stereo not drawn) | i
C=CCC(O)(CC=C)C(C)NC(=O)c1ccc(OC2CCN(Cc3ccccn3)CC2)cc1 (stereo not drawn) | -14.2%
CN1CCC2(CC1)CN(C(=O)CCc1ccccc1)Cc1ccccc1O2 | 1µM*
Cc1cc(C)c2nc(N(Cc3cccnc3)C(=O)c3cccs3)sc2c1 | 10µM*
Cc1ccc(S(=O)(=O)c2nnn3c2nc(NC(C)C)c2cc(Cl)ccc23)cc1C | 7.0%
COCCOCC(=O)N1CC(c2nnc(-c3ccncc3)o2)C2(CCOCC2)C1 (stereo not drawn) | 18.6%
SMILES | Pf Dd2 growth
Cc1ccc(NC(=O)Cn2c(=O)n(Cc3ccc(C(=O)NCc4ccc5c(c4)OCO5)cc3)c(=O)c3ccccc32)cc1 | 8.91µM*
COc1ccc(C(=O)Nc2ccc3n(c2=O)C[C@H]2C[C@@H]3CN(S(=O)(=O)c3ccc(OC)cc3)C2)cc1 | 7.4%
O=C(c1cn[nH]c1)N1C[C@@H](COCC2CC2)[C@H](c2ccncc2)C1 | 10.9%
COc1ccc(-n2cc(CN3CCN(C)C(C)C3)c(-c3cccc(F)c3)n2)cc1 (stereo not drawn) | -14.2%
Cc1cc(C)n2ncc(CN3CCn4nc(C(C)O)cc4C3)c2n1 (stereo not drawn) | 1.9%
Cc1cccc(OCC(=O)Nc2c(C(=O)N3CCN(c4ccccc4F)CC3)oc3ccccc23)c1 | -20.1%
CC(C)c1cc(C(=O)N2CCCC(c3ccccc3)(c3ccccc3)C2)n(C)n1 | 3.16µM*
CCC(CC)NC(=O)C1(CCO)CC12CCOCC2 (stereo not drawn) | 4.0%
CN1CCc2c(sc(NC(=O)CSc3ccc(F)cc3)c2-c2nc3ccccc3s2)C1 | 12.6µM*
CCOC(=O)c1ccc(Nc2nc3ccccc3n3c(C)nnc23)cc1 | -23.5%
COCCC(=O)N1CCCCCCNC(=O)[C@@H]2C[C@@H](c3nc(-c4cccnc4)no3)C[C@@H]21 | i
Cc1cc(NC(=O)Nc2csc3c2CCCC3)ccc1Br | 12.6µM*
Cc1ncccc1C(=O)N1CCC(N2C(=O)CCC2C(=O)NCc2ccccc2)CC1 (stereo not drawn) | 39.6%
CC(C)CCN1CCC(O)(c2csc(CN3CCc4ccccc4C3)n2)CC1 | 12.6µM*
CC(=O)N1CCC2(CC1)CN(C(=O)N(C)C)Cc1ccccc1O2 | 6.4%
CC1CCN(c2nc3c(S(=O)(=O)c4ccccc4)nnn3c3ccsc23)CC1 | 9.7%
O=C(Cn1c(=O)n(-c2ccccc2)c(=O)c2c3c(sc21)CCCC3)Nc1ccc(F)cc1 | 18.5%
Cc1cccc(NC(=O)CSc2nc3c([nH]c4ccccc43)c(=O)n2C)c1 | 3.7%
O=C(NCCc1ccccc1)c1ccc(CSc2nc3ccncc3n2Cc2ccccc2F)cc1 | 7.08µM*
CNC(=O)[C@@H]1C[C@@H](O)CN1C1CCN(C(=O)Cc2cccc(C)c2)CC1 | 18.9%
Cc1ccc(-n2ncc(C(=O)NCCN3CCCC3)c2C2CCN(C(=O)OC(C)(C)C)CC2)cc1C | i
COCCN1CCC(N2CCN(C(=O)CC3CCCC3)CC2)C1=O (stereo not drawn) | 9.0%
Cn1nccc1C(=O)N1CCC(N2CC(OCC3CC3)C23CCOCC3)CC1 (stereo not drawn) | -20.3%
Cc1cnc(C)c(N2CCC(Oc3ccc4c(cnn4CCC(=O)O)c3)CC2)n1 | -23.0%[44.1 µM]
CC1=C[C@@H](CNCc2ccncc2)[C@H](C(C)C)C[C@H]1Cc1nnc(C)o1 | i
SMILES | Pf Dd2 growth
Cc1ccc(CNC(=O)CSc2ccc(-c3sc(-c4ccccc4)nc3C)nn2)cc1 | -4.4%
Cc1noc(C)c1S(=O)(=O)N1CCCC(c2[nH]ccc2C(N)=O)C1 (stereo not drawn) | -9.0%
COc1ccc(CN2CCc3nc(C4CC4)nc(-c4ccc(O)cc4)c3C2)cc1 | i
CCN(Cc1ccccc1)Cc1c(O)ccc2c(=O)c(-c3ccccc3Cl)c(C(F)(F)F)oc12 | 8.91µM*
CNS(=O)(=O)CCNc1nc(-c2ccccn2)nc2c1c(C)nn2C | -6.2%
CCNC(=O)N[C@@H]1C=C[C@@H](c2c(C)nn(-c3ccc(C(F)(F)F)cc3)c2C)C1 | 4.47µM*
COc1ccc(-c2cc(C(=O)Oc3cccc(C)c3)c3cc(C)ccc3n2)cc1 | 42.6%
CCCn1ncc(-c2nc(Cc3cccs3)nn2CC(=O)O)c1C | -4.7%
CCCCN1C(=O)[C@@H]2C[C@@H](O)CN2C2(CN(Cc3cccs3)C2)C1=O | -9.4%[44.1 µM]
F[C@@H]1CN(Cc2ccc3c(c2)OCCO3)C[C@@H]1OCc1nc2ccccc2[nH]1 | i
O=C(Nc1ccc(C(F)(F)F)cc1)N1CCC2(CC1)C(=O)NCN2Cc1ccc(Cl)cc1 | -5.0%
Cc1ccc(N2CCN(C(=O)c3cnn(-c4ccc(C)c(C)c4)c3C3CCNCC3)CC2)c(C)c1 | 5.62µM*
Cc1cc(C)n(-c2nnc(Nc3ccc(C)c(C)c3)c3ccccc23)n1 | -21.6%
COc1cc(CN2CCN(c3ncccc3C#N)CC2CCO)cc(OC)c1 (stereo not drawn) | i
Cc1ccccc1CCC1CCCN(C(=O)CCN2CCCC2=O)C1 (stereo not drawn) | 0.6%
O=C(NCCc1ccccc1)C1CCCN(C2CCN(Cc3ccncc3)CC2)C1 (stereo not drawn) | 10µM*
CC(C(N)=O)N1CCC(n2nccc2NC(=O)c2ccc3c(c2)OCO3)CC1 (stereo not drawn) | 4.0%
CC(C)c1nnc(C2CN(C(=O)CCc3nc4ccccc4[nH]3)CC23CCOCC3)o1 (stereo not drawn) | 1.8%

Screening data deposited in PubChem by National Center for Advancing Translational Sciences (NCATS).
